Vif-APOBEC3G blk = qHTS for Inhibitors of Vif-A3G Interactions: qHTS. HeLa A3G-eYFP + Vif (tagged APOBEC3G with the HIV-1 protein that degrades it), YFP fluorescence, overnight. Potency, µM (doses to about 46.1 µM), for the others: at the highest dose activity, negative = active, actives largely listed as inhibitors. DNA dC->dU-editing enzyme APOBEC-3G (Homo sapiens), Q9HC16. 410,000 tested, 0.076% active; note: potency is the fitted concentration of half-maximal effect; % is set by controls: 0 for no effect and ±100 for the full control effect; nearly all actives have a fitted effect of over 60% in size
Target sequence (Q9HC16 whole entry, looked up): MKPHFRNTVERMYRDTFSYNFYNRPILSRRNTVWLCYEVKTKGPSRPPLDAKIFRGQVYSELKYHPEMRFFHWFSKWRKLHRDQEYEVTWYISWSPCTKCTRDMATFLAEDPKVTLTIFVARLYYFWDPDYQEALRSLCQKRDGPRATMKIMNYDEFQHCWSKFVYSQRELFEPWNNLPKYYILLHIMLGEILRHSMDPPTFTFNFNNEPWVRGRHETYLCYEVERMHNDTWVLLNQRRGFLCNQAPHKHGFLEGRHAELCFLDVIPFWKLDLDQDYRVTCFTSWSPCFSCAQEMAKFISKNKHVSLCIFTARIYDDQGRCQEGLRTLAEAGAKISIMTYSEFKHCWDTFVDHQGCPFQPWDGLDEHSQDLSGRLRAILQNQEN
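Read-out is eYFP fluorescence (Ex 488/Em 500-530) from Vif-expressing HeLa A3G-eYFP cells; more signal means A3G escaped Vif-mediated degradation. Cells plated overnight, compound pinned in, incubated overnight at 37 deg C.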
Giardia killer = Small Molecules that selectively kill Giardia lamblia: qHTS | 340,000 tested, 0.15% active | Giardia lamblia trophozoite viability | AID 540267, 2011 | activity change, % at 7.66 µM, hits read low; in the data active = activity change below about -80%; inconclusive = between about -30% and that limit;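 note: parasites exposed to compound for two days anaerobically before the ATP read; % is set by controls: 0 for no effect and ±100 for the full control effect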
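Trophozoite viability was measured as ATP-dependent luminescence, read 15-30 min after reagent addition. Before that, parasites at 100 cells/well were exposed to compounds for 48 h, anaerobically, at 37 deg C.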
MCF10A rereplic = A quantitative high throughput screen for small molecules that induce DNA re-replication in MCF 10a normal breast cells. 350,000 tested, 2.9% active. AID 624296, 2012. MCF 10A DNA re-replication, Hoechst nuclear intensity, 48 h. Potency, µM (top dose mostly 46.1 µM), inactives show top-dose activity, positive = re-replication, actives largely listed as activators; note: potency is the fitted concentration of half-maximal effect; % of control where 0% means no effect; nearly all actives have a fitted effect of over 50% in size
IL-1B inflam inh = qHTS for Inhibitors of Inflammasome Signaling: IL-1-beta AlphaLISA Primary Screen. THP-1 LPS/ATP IL-1B secretion, AlphaLISA, 16 h; stronger effect = lower value. activity change, % at 57.5 µM. 360,000 tested, 4.7% active; in the data active = activity change below about -50%; inconclusive = mostly about -30% to -49%; note: % is set by controls: 0 for no effect and ±100 for the full control effect
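THP-1 cells pretreated 1 hr with compounds (up to 57.5 uM final), then stimulated with LPS (250 ng/mL final) plus ATP (1.25 mM final); secreted IL-1B measured by AlphaLISA after 16 hr, decreased signal indicating inhibition.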
SW480 rerep = A quantitative high throughput screen for small molecules that induce DNA re-replication in SW480 colon adenocarcinoma cells; SW480 DNA re-replication, Hoechst DNA content imaging, 48 h; Potency, µM (highest dose often 46.1 µM), inactives show at the top dose re-replication activation, usual class: activators; 340,000 tested, 1.8% active; note: potency is the fitted concentration of half-maximal effect; % of control where 0% means no effect; nearly all actives have a fitted effect of over 55% in size
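Quantitative HTS format with DMSO vehicle controls; 48 hr drug incubation at 37 C, then 40 min Hoechst staining and scanning imager measurement at 405 nm excitation.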
Vif-APOBEC3F blk = qHTS for Inhibitors of Vif-A3F Interactions: qHTS. HeLa A3F-eYFP + Vif (tagged APOBEC3F with the HIV-1 protein that degrades it), YFP fluorescence increase. Potency, µM (series often up to 46.1 µM), without a hit: at the top dose activity, negative = active. 390,000 tested, 0.2% active. AID 602313, 2012; note: potency is the fitted concentration of half-maximal effect; % of control where 0% means no effect; nearly all actives have a fitted effect of over 65% in size
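Fluorescence increase (Ex 488/Em 500-530) after overnight compound treatment at 37 deg C flags inhibition of Vif-driven A3F-eYFP loss in stable HeLa A3F-eYFP/Vif cells seeded overnight beforehand.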
An asterisk follows results filed as active; i = inactive; ? = inconclusive; . = no result given; [ ] = remark or other dose. A selection: hits, their analogues and other compounds. The true share with any hit is near 6.9%. Unless noted, calls come from the whole dose curve; as a rule, active = well fitted curve in the direction sought with a large enough effect; inconclusive = small, poorly fitted or top-dose-only effect, or another doubt; inactive = no such curve, though single readings can be large; an effect the other way counts as inactive or inconclusive.

SMILES	Vif-APOBEC3G blk	Giardia killer	MCF10A rereplic	IL-1B inflam inh	SW480 rerep	Vif-APOBEC3F blk
COc1ccc(Nc2ccccc2N)cc1	?	5	?	-50*	12%	-35%
O=C(OCc1cccc(C(F)(F)F)c1)c1cc([N+](=O)[O-])ccc1N1CCOCC1	-4%	13	8%	-60*	5%	-5%
N#Cc1ccc(C(S(=O)(=O)Cc2ccccc2)S(=O)(=O)Cc2ccccc2)cc1	-7%	.	.	-58*	.	-4%
COCCn1c(SCc2ccc(F)cc2)nc2c1c(=O)[nH]c(=O)n2C	-8%	27	0.46µM*	-8	8%	3%
Cc1ccc(CNC(=O)c2sc3nc4n(c(=O)c3c2C)CCCC4)cc1	2%	.	.	.	.	5%
CCOC(=O)c1ccc(NC(=O)C(Cc2ccccc2)NS(=O)(=O)c2ccc(Br)s2)cc1 (centres undefined)	2%	.	.	.	.	-2%
CCCCc1c(-c2ccccc2OC)ncn1CCc1cccc(OC)c1	.	.	.	-69*	.	.
O=C(/C=C/c1cccnc1)c1cc(F)ccc1O	-5%	-6	3%	-7	-16%	0%
Cc1ccccc1-c1nc(CN2CCC(C(=O)NCCC3=CCCCC3)CC2)c(C)o1	0%	-13	?	-61*	?	-4%
Cc1cc(C)n(CC(O)COc2ccc(Cl)cc2Cl)n1 (centres undefined)	0%	6	2%	-52*	24%	7%
c1ccc(CNc2nc(NCCOc3ccccc3)c3sccc3n2)cc1	-1%	.	.	.	.	.
CC(C)CNC(=S)Nc1ccc(Oc2ccccc2)cc1	1%	7	8.2µM*	8	-7%	-20%
CCCc1nc2ccccc2c(C(=O)OCC(=O)N2CCc3ccccc32)c1CC	0%	4	21µM*	13	0%	-8%
COc1ccc2c(C)c(CCC(=O)NCCc3ccc(OC)c(OC)c3)c(=O)oc2c1	-2%	.	.	.	.	0%
CN(C)c1ccc(Cn2ccc3ccccc32)cc1	-2%	.	.	.	.	.
CCc1ccccc1Nc1cc(C(=O)NCCCN(C)C2CCCCC2)c2ccccc2n1	0%	.	.	.	.	-24%
Cc1ccc(S(=O)(=O)c2cn(CC(=O)Nc3cccc(C)c3)c3cc4c(cc3c2=O)OCO4)cc1	1%	.	.	.	.	0%
O=C(NCc1cccc(Cl)c1)c1cccc2c(-c3cccnc3)coc12	-13%	.	.	?	.	.
O=C(NCCc1ccc(Cl)cc1)Nc1ccc(F)cc1	0%	8	-3%	-26	-2%	-27%
COc1ccc(-c2cn[nH]c2-c2ccc(OCc3ccc([N+](=O)[O-])cc3)cc2O)cc1OC	1%	-15	-1%	?	4%	-1%
O=[N+]([O-])c1cc(Cl)ccc1N1CCN(c2ccccc2O)CC1	0%	4	?	-96*	?	2%
COc1ccc(C2C=C3CN(C(=O)OC(C)(C)C)S(=O)(=O)C3CC2OC(=O)c2cccc(C)c2)cc1 (centres undefined)	2%	-11	.	.	.	.
CCC1=C/C(=C/c2sc3ccccc3[n+]2CC)CC(C)(C)C1	0%	-21	?	-93*	?	?
CC(C)C[C@@H](CN1CCC[C@H]1CN1C(=O)C(=O)NC[C@@H]1Cc1ccccc1)N1C[C@H](Cc2ccccc2)N(CC2CCCCCC2)C(=O)C1=O	.	.	.	-80*	.	.
CCc1ccc(/C=C2\SC(=S)N(CCCC(=O)N(CCO)c3ccccc3)C2=O)cc1	-14%	.	.	-70*	.	0%
SMILES	Vif-APOBEC3G blk	Giardia killer	MCF10A rereplic	IL-1B inflam inh	SW480 rerep	Vif-APOBEC3F blk
COCCN(C(=O)COC(=O)c1ccccc1Oc1ccccc1)c1c(N)n(Cc2ccccc2)c(=O)[nH]c1=O	-3%	2	0%	i	21µM*	2%
C/C(=N\Nc1ccc([N+](=O)[O-])cc1)c1ccc(O)cc1	-16%	-2	15µM*	-61*	23µM*	-2%
COc1cc(C#Cc2c(-c3ccccc3)n(C)c3ccccc23)cc(OC)c1	0%	10	?	13	13%	4%
CCOCCn1c(SCc2ccc(F)cc2)nc2c1c(=O)[nH]c(=O)n2C	-1%	-6	1%	39	-8%	3%
Cc1cccc(N2C(=O)CS(=O)(=O)C23C(=O)N(Cc2c(F)cccc2Cl)c2ccccc23)c1 (centres undefined)	2%	.	.	.	.	-3%
COc1cccc2cc(-c3nnc(-c4ccccc4)o3)c(=O)oc12	-1%	?	1%	?	?	?
CCCCn1cnc2c(c(-c3ccccc3)c(-c3ccccc3)n2Cc2ccco2)c1=N	2%	4	6%	-73*	-10%	1%
CC(=O)NC[C@H]1O[C@@H](n2ccc(N)nc2=O)[C@H](O)[C@@H]1O	0%	.	.	18	.	-1%
CCOc1ccccc1-n1c(SCC(=O)Nc2ccc(CC)cc2)nc2n[nH]c(C)c2c1=N	-18%	7	8.2µM*	-7	-2%	?
CC(C)CNC1CS(=O)(=O)CC1O (centres undefined)	1%	-15	2%	-15	-14%	1%
Cn1c(=O)n(C)c2cc(N3CCOCC3)c(NC(=O)c3ccc(C(C)(C)C)cc3)cc21	3%	.	.	.	.	1%
O=C(NCC(c1cccnc1)N1CCc2ccccc21)c1cccc(F)c1 (centres undefined)	0%	.	.	.	.	1%
COc1ccc(C(=O)Nc2ccc(N3CCN(C)CC3)cc2)cc1	-3%	22	10%	-8	5%	13%
Cc1ccc(NC(=O)c2cnc(SCC(=O)NCC3CCCO3)n(C)c2=O)cc1C (centres undefined)	-15%	-2	?	-98*	?	5%
FC(F)(F)C(F)(F)C(F)(F)c1nc2ccccc2[nH]1	3%	.	.	.	.	.
O=[N+]([O-])c1ccc(O)c(/C=N/Nc2ccc(Cl)nn2)c1	-4%	16	0.73µM*	58	?	?
Cc1ccc(C(=O)c2oc3ccccc3c2NC(=O)COc2ccccc2Cl)cc1	-5%	.	.	.	.	-2%
O=C(Cc1sc(Nc2ccccc2)nc1-c1ccccc1)NCc1ccccc1	-18%	1	?	-68*	?	-9%
CC(=O)n1cc([C@H]2C=C(C(=O)N3CCN(Cc4ccc5c(c4)OCO5)CC3)O[C@@H](OCc3ccc(CO)cc3)C2)c2ccccc21	2%	9	4%	-62*	-2%	7%
CC(C)(C)c1ccc(/C=N/Nc2ccc(C(=O)O)cc2)cc1	0%	1	?	24	16%	3%
O=C(Nc1ccc(Cc2ccncc2)cc1)c1cccc([N+](=O)[O-])c1	0%	3	10%	-15	-1%	-5%
